Assay results: PMC6212833
About 15 (0.8%) of roughly 2,000 compounds showed an effect of 50% or more. This is one part of a sample in which strong results are shown more often than they occur. Where a SMILES comes first, the peptide text is derived from it. [ ]: non-standard residue; d: D form. pGlu = O=C1CC[C@@H](C(=O)O)N1; Thz = O=C(O)[C@@H]1CSCN1

System: Balamuthia mandrillaris (ATCC PRA-291) trophozoites, axenic culture
Test: primary screen, percent inhibition; higher = more effect of the substance;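 also: 0% = vehicle wells and 100% = lysate wells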
Conditions: 20 µM
Protocol: Screening of a clinically approved library of compounds, compiled by the Small Molecule Discovery Center (SMDC) at the UCSF, was completed at 20 µM in 0.2% DMSO. All 2,177 drugs in the library were stored as 10 mM stocks dissolved in 100% DMSO (Sigma-Aldrich) at −20°C. B. mandrillaris amoebae were resuspended in axenic medium and distributed into opaque 384-well plates (Corning) at a density of 3,000 amoebae per well using a BioMek NX liquid handler. Negative-control wells were treated with vehicle only (0.2% DMSO in axenic medium), and positive-control wells simulating total destruction of amoebae were seeded with amoeba lysate generated by 3 consecutive freeze-thaw cycles. Following 72 h of incubation, 30 µl of CellTiter Glo reagent (CTG; Promega) was added to each well. The luminescence was measured with a Promega GloMax-Multi+ plate reader at 2, 4, and 8 h after CTG addition. […] The B-score, representing a plate-based statistical approach for correcting row, column, and edge effects, was also calculated for each compound in the library (75).

SMILES	% Inhibition [%]
CC[C@@H]1OC(OC(c2c[nH]cn2)C(NC(=O)c2nc(C(CC(N)=O)NCC(N)C(N)=O)nc(N)c2C)C(=O)NC(C)C(O)C(C)C(=O)NC(C(=O)NCCc2nc(-c3nc(C(=O)NCCCCN=C(N)N)cs3)cs2)C(C)O)[C@@H](O[C@H]2O[C@H](CO)[C@@H](O)[C@H](OC(N)=O)[C@@H]2O)[C@@H](C)[C@@H]1C (some centres unmarked)	-5.83
COc1ccc2c3c1O[C@H]1[C@@H](O)C=C[C@H]4[C@@H](C2)N(C)CC[C@@]341	10.8
CO/N=C(\C(=O)N[C@@H]1C(=O)N2C(C(=O)O)=C(COC(N)=O)CS[C@H]12)c1ccco1	11.5
Cc1nnc(SCC2=C(C(=O)O)N3C(=O)[C@@H](NC(=O)Cn4cnnn4)[C@H]3SC2)s1	10.9
CCN[C@@H](C)Cc1cccc(C(F)(F)F)c1	20.1
CC[C@@]1(O)C(=O)OCc2c1cc1n(c2=O)Cc2cc3c([N+](=O)[O-])cccc3nc2-1	-33
CC(=O)Nc1ccc(C(=O)O)cc1	-20
CC[C@@H](C(N)=O)N1CCCC1=O	13.9
CN1C2C[C@@H](OC(=O)[C@H](CO)c3ccccc3)CC1[C@@H]1O[C@H]21	0.52
CN1C2CCC1CC(OC(=O)[C@H](CO)c1ccccc1)C2 (some centres unmarked)	23
C=CCNc1nc(NCC=C)nc(N2CCN(C(c3ccc(F)cc3)c3ccc(F)cc3)CC2)n1	13.4
CC(=O)OCC(=O)[C@@]1(O)CCC2C3CCC4=CC(=O)CC[C@]4(C)[C@@]3(F)[C@@H](O)C[C@@]21C (some centres unmarked)	12.2
CO/N=C(\C(=O)N[C@@H]1C(=O)N2C(C(=O)O)=C(CSc3nc(=O)c(=O)[nH]n3C)CS[C@@H]12)c1csc(N)n1	13.4
Cc1ccc(S(=O)(=O)NC(=O)NN2CCCCCC2)cc1	32
CN/C(=C/[N+](=O)[O-])NCCSCc1ccc(CN(C)C)o1	7.74
NC(=O)C1(N2CCCCC2)CCN(CCCC(=O)c2ccc(F)cc2)CC1	18.8
COc1ccc2cc1Oc1ccc(cc1)C[C@H]1c3c(cc4c(c3Oc3cc5c(cc3OC)CCN(C)[C@@H]5C2)OCO4)CCN1C	-18.5
COC1O[C@@H]2O[C@@]3(C)CC[C@H]4[C@H](C)CC[C@@H]([C@H]1C)[C@@]24OO3 (some centres unmarked)	-11.8
CC1(C)O[C@]2(C)CC[C@H]1CC2	17.9
CCOC(=O)c1ncn2c1CN(C)C(=O)c1cc(F)ccc1-2	7.85

SMILES	% Inhibition [%]
CO[C@H]1/C=C/O[C@@]2(C)Oc3c(C)c(O)c4c(O)c(c(/C=N\N5CCN(C)CC5)c(O)c4c3C2=O)NC(=O)/C(C)=C\C=C\C(C)[C@H](O)[C@@H](C)[C@@H](O)[C@@H](C)[C@@H](OC(C)=O)[C@@H]1C (some centres unmarked)	30.6
CCCCN(CCCC)CC(O)c1cc(Cl)cc2c1-c1ccc(Cl)cc1/C2=C/c1ccc(Cl)cc1 (centres unmarked)	5.93
CCC(=O)O[C@H]1[C@H](O[C@@H]2[C@@H](C)[C@H](O[C@H]3C[C@@](C)(OC)[C@@H](O)[C@H](C)O3)[C@@H](C)C(=O)O[C@H](CC)[C@@](C)(O)[C@H](O)[C@@H](C)C(=O)[C@H](C)C[C@@]2(C)O)O[C@H](C)C[C@@H]1N(C)C	4.56
CNC1(c2ccccc2Cl)CCCCC1=O (centres unmarked)	1.15
CN(C)CCC[C@@]1(c2ccc(F)cc2)OCc2cc(C#N)ccc21 [131042-L4]	26.2
NCCCC(N)C(=O)O (centres unmarked) [131504-L4]	14.1
Cn1c(=O)c2nc[nH]c2n(C)c1=O [88704-L9]	8.85
Nc1ccc(S(=O)(=O)O)cc1	31.3
Cc1cccc(C)c1NC(=O)C1CCCCN1C (centres unmarked)	13.3
C1N2CN3CN1CN(C2)C3	25.9
CN(C)CCOC(c1ccc(Cl)cc1)c1ccccn1 (centres unmarked)	7.85
CC(C)(C)NC[C@H](O)COc1nsnc1N1CCOCC1	-3.01
C[C@H]1CN(C[C@H](Cc2ccccc2)C(=O)NCC(=O)O)CC[C@@]1(C)c1cccc(O)c1	13.2
C[C@H](CCC(=O)O)[C@H]1CCC2C3C(=O)CC4CC(=O)CC[C@]4(C)C3CC(=O)[C@@]21C (some centres unmarked)	17.3
CN/C(=C\[N+](=O)[O-])NCCSCc1csc(CN(C)C)n1	23.7
CC(C)C[C@H](NC(=O)[C@@H](Cc1c[nH]c2ccccc12)NC(=O)[C@H](Cc1ccc(O)cc1)NC(=O)[C@H](CO)NC(=O)[C@H](Cc1c[nH]c2ccccc12)NC(=O)[C@H](Cc1c[nH]cn1)NC(=O)[C@@H]1CCC(=O)N1)C(=O)N[C@@H](CCCN=C(N)N)C(=O)N1CCC[C@H]1C(=O)NCC(N)=O	9.31
Cc1ccc(S(=O)(=O)NC(=O)NN2CC3CCCC3C2)cc1 (centres unmarked)	10.2
N=C(N)N	14.8
O=C(O)[C@H](CC(=O)N1C[C@H]2CCCC[C@H]2C1)Cc1ccccc1	22.1
CC[N+](CC)(CC(=O)Nc1c(C)cccc1C)Cc1ccccc1	14

SMILES	% Inhibition [%]
OCCN1CCN(CCCN2c3ccccc3Sc3ccc(Cl)cc32)CC1	33.5
O=C1CC[C@@H](C(=O)N2CSC[C@H]2C(=O)O)N1 ([pGlu]-[Thz]-OH)	16.6
C[N+](C)(C)CCCCCCCCCC[N+](C)(C)C	25.7
CC1OC1P(=O)(O)O (centres unmarked) [131204-L2]	12.9
CCN(C)C(=O)Oc1cccc([C@H](C)N(C)C)c1 [756883-L2]	25.9
CO/N=C(/C(=O)NC1C(=O)N2C(C(=O)O)=C(COC(N)=O)CSC12)c1ccco1 (centres unmarked)	41.1
Cc1cc(-c2ccc(/N=N/c3ccc4c(S(=O)(=O)O)cc(S(=O)(=O)O)c(N)c4c3O)c(C)c2)ccc1/N=N/c1ccc2c(S(=O)(=O)O)cc(S(=O)(=O)O)c(N)c2c1O	73.9
CN(C)CCC=C1c2ccccc2C=Cc2ccccc21	23.3
NC(=O)[C@@H]1CCCN1C(=O)[C@H](Cc1cnc[nH]1)NC(=O)[C@@H]1CCC(=O)N1	9.33
COc1cc(N)c(Cl)cc1C(=O)N[C@@H]1CCN(CCCOc2ccc(F)cc2)C[C@@H]1OC	1.93
C[C@]12CCC3c4ccc(O)cc4CCC3C1C[C@@H](O)[C@@H]2O (some centres unmarked)	-15
CCN1CCN(C(=O)N[C@@H](C(=O)N[C@@H]2C(=O)N3C(C(=O)O)=C(CSc4nnnn4C)CS[C@H]23)c2ccc(O)cc2)C(=O)C1=O	19.8
CN(C)C(=O)Oc1cc(OC(=O)N(C)C)cc(C(O)CNC(C)(C)C)c1 (centres unmarked) [255708-L4]	12
C1CCN2C[C@@H]3C[C@H](CN4CCCC[C@@H]34)[C@H]2C1	-35.5
CC(CCc1ccc(O)cc1)NCC(O)c1ccc(O)cc1 (centres unmarked)	-1.52
CCCCCCOC(=O)/N=C(\N)c1ccc(NCc2nc3cc(C(=O)N(CCC(=O)OCC)c4ccccn4)ccc3n2C)cc1 [756753-L2]	20.4
CC(=O)/N=c1\sc(S(N)(=O)=O)nn1C	11.1
O=C1NCCN1CCN1CCC(c2cn(-c3ccc(F)cc3)c3ccc(Cl)cc23)CC1	23.8
O=C(O)CCCO	19
